Source: PubChem
Shown are actives, neighbours in structure and some others; about 9% of the full set was active somewhere.
HPGD inh – HPGD (human) dehydrogenase inhibition; P15428; purified HPGD, NADH fluorescence kinetic, PGE2 substrate; Potency, µM, most hits filed as inhibitors; 150,000 compounds, 4.3% hits
Target sequence (P15428 whole entry, looked up): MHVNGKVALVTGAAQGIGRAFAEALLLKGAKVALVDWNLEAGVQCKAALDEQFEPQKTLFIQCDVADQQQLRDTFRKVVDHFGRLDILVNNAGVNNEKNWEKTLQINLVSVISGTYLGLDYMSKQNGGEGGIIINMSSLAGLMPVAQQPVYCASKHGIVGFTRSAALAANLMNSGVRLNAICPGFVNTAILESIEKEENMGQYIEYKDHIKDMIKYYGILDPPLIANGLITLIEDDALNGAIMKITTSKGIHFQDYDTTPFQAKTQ
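20 nM HPGD preincubated 15 min at room temperature with compound in 50 mM Tris-HCl pH 8, 0.01% Tween 20. Started with 1 mM NAD+ and 30 uM prostaglandin E2; NADH fluorescence (360/450 nm) read 5 times over 30-s intervals, last minus first.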
ALDH1A1 block – inhibitors of human aldehyde dehydrogenase 1A1 | Purified ALDH1A1, NADH fluorescence, propionaldehyde substrate | Potency, µM (doses to about 75.3 µM), actives largely listed as inhibitors | 220,000 compounds, 7.3% hits | AID 1030
IMPase inh – membrane-permeable compound that blocks inositol monophosphatase | P97697 | CHO-M1 cells, IP1 accumulation, HTRF TR-FRET ratio | inhibition (IP1 accumulation), % at 46.1 µM | 120,000 tested, under 10 active | AID 901; active = well fitted curve in the direction sought with a large enough effect in the signal ratio, not every such curve was filed as active; inconclusive = small, poorly fitted or top-dose-only effect, or a change in a side signal; inactive = no such curve, though single readings can be large or run the other way; the % refers to the signal ratio;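 note: cells stimulated with carbachol in lithium chloride buffer; higher means more IMPase inhibition seen as more IP1 and lower FRET ratio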
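CHO-M1, 2000 cells/well, cultured 16–30 h; cpd up to 46 uM; carbachol (50 uM solution, stimulation buffer w/ 50 mM LiCl, pH 7.4), 30 min 37C; IP-One TR-FRET, 10 min RT; Ex 320/Em 665, 620; Hill-fit AC50.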
A number is an active result; - = inactive; ? = inconclusive; . = no result given; [ ] = remark or other dose. Unless noted, calls come from the whole dose curve; as a rule, active = well fitted inhibition curve with a large enough effect (not every such curve was filed as active); inconclusive = small, poorly fitted or top-dose-only effect, or another doubt; inactive = no such curve, though single readings can be large or run the other way.

SMILES	HPGD inh	ALDH1A1 block	IMPase inh
COC(=O)c1sc(NC(=O)CC(C)C)c(C(=O)OC)c1C	-	?	-
C=C1C[C@@]23C[C@@]1(O)CCC2[C@@]12C=CC(O)[C@](C)(C(=O)O1)C2C3C(=O)O (stereo partly specified)	-	-	.
O=C(/C=C/c1ccc(O)cc1)c1c(O)cc(O)cc1O	-	-	-
O=C1C2CCCN2c2ccc(S(=O)(=O)N3CCOCC3)cc2N1Cc1ccccc1F (stereo unspecified)	-	?	-
CC1=CC(C)(C)N(C(=O)CSc2nnc(N)s2)c2ccccc21	-	?	.
CCN(CC)S(=O)(=O)c1ccc(N2CCCCC2)c(NC(=O)/C=C/c2cc(OC)c(OC)c(OC)c2)c1	-	13µM	.
CC(=O)c1ccc(NC(=O)COC(=O)c2ccccc2Sc2ccccc2C#N)cc1	?	-	?
COc1cccc(CC2(CO)CCN(Cc3ccc4cccc(F)c4n3)CC2)c1	.	-	.
c1ccc2sc(SCSc3nc4ccccc4s3)nc2c1	-	-[13.5 µM]	.
CCSC[C@@H](N)C(=O)O	-	-[13.5 µM]	.
CN(C)CC(C)(C)CNC(=O)c1ccc(-n2c(=O)c(=O)[nH]c3ccccc32)cc1	-	-	.
CC(C)C[C@H](NC(=O)[C@@H](O)[C@@H](N)Cc1ccccc1)C(=O)O	.	.	-
O=C(O)CSCc1ccc(Cl)cc1	-	-	-
CC1CCCN(C(=O)CSc2cnc3ccccc3n2)C1 (stereo unspecified)	4.5µM	28µM	?
COC(=O)Cn1c(=NC(=O)CSC(C)=O)sc2ccccc21	-	-	-
CC(C)N1CCC(=NNc2ccc(S(=O)(=O)N3CCOCC3)cc2[N+](=O)[O-])CC1	-	28µM	.
CCC(CC)C(=O)Nc1cccc(C(=O)Nc2ccc(S(N)(=O)=O)cc2)c1	.	-	.
Cc1ccc2cc(C#N)c(NCc3ccco3)nc2c1	-	?	-
COc1ccc(CCNC(=O)COC(=O)C23CC4CC(CC(Br)(C4)C2)C3)cc1	-	-	.
CC(C)(C)NCCOCCOc1ccccc1-c1ccccc1	-	25.1µM	-
Cc1ccccc1-n1nnnc1SCC(=O)NCC1CCCO1 (stereo unspecified)	.	5.6µM	.
COC(=O)C1=C(C(=O)OC)[C@@H]2N(Cc3ccccc3)c3ccccc3[C@@]23C[C@@H](C(=O)OC)N(S(=O)(=O)c2cccs2)C3=N1	-	-[13.5 µM]	.
CCOC(=O)C1CCCN(c2c(Nc3cccc(C)c3)c(=O)c2=O)C1 (stereo unspecified)	-	-	-
COc1ccc(-c2nnc(SCC(=O)N3CCc4ccccc4C3)o2)cc1	?	?	-
COc1ccc(-n2cccc2/C=C/[N+](=O)[O-])cc1	35µM	?	.
SMILES	HPGD inh	ALDH1A1 block	IMPase inh
CN(Cc1ccccc1)S(=O)(=O)c1cccc(C(=O)O)c1	.	-	.
CCOC(=O)N1CCN(c2ccc(O)cc2)CC1	-	-	-
CCC(C)C1/C=C\CCCC(=O)N1Cc1ccc(C)cc1 (stereo unspecified)	-	-	.
CSc1ccc(/C=C(\C#N)C(=O)NC2CCCCC2)cc1	-	?	.
COc1cccc(-c2cc(C(F)(F)F)n3nc(C(=O)N4CCCCC4c4cccnc4)cc3n2)c1 (stereo unspecified)	.	22µM	.
Cc1ccccc1NC(=O)CSc1[nH]c(=O)cc(C)c1C#N	-	-	-
Cc1cc(NCCc2ccc(Cl)cc2)n2ncnc2n1	.	-	.
Cn1cc(C(=O)NC2CCCCC2)c(=O)c2cc(S(=O)(=O)N3CCCC3)ccc21	-	?	-
COc1ccc(OC)c(-n2cnc3cc(C(=O)O)ccc32)c1	16µM	-	-
O=c1[nH]c(CN2CCN(c3ccccc3)CC2)nc2scc(-c3ccccc3)c12	-	-	.
COC(=O)[C@H](CCCN=C(N)N)NC(=O)CCCc1c(-c2ccccc2)[nH]c2c(F)cc(F)cc12	-	-	.
Cc1cc(N2C(=O)C(O)=C(C(=O)c3ccc(C)o3)C2c2cccs2)no1 (stereo unspecified)	28µM	22µM	?
N=C1S/C(=C\c2ccc(-c3ccccc3C(=O)O)o2)C(=O)N1c1ccc2c(c1)OCO2	.	11µM	.
